Assay results from PubChem BioAssay (NCI).
Values joined by “and” are separate entries in the source; they are usually repeats but may differ in a detail not shown here. Equal entries are not always repeated. About 83,000 compounds went through this panel and 20% of them were active in at least one assay; those are over-represented in the sample as a whole.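 Plates (96-well) were seeded with cells, treated with compound at one concentration, and incubated for 48 hours before percent growth was determined.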 Active and inactive are the calls of the source. Rule for the calls: active = growth percent below 10; inactive = the rest.

How the values were obtained:
Test in all cases: NCI-60 one-dose screen, 48 h (100 = growth as untreated, 0 = no growth, -100 = all killed)
[1] = tested on: OVCAR-5 ovarian
[2] = tested on: OVCAR-4 ovarian
[3] = tested on: SK-OV-3 ovarian
[4] = tested on: IGROV1 ovarian
[5] = tested on: OVCAR-3 ovarian
[6] = tested on: NCI/ADR-RES ovarian
[7] = tested on: T-47D breast
[8] = tested on: BT-549 breast
[9] = tested on: MDA-MB-435 melanoma
[10] = tested on: SW-620 colon
[11] = tested on: MCF7 breast
[12] = tested on: HCT-116 colon
[13] = tested on: KM12 colon
[14] = tested on: HS 578T breast
[15] = tested on: HCC-2998 colon

Measured: growth

Cc1cc(N=Nc2ccccc2C)ccc1N
inactive: [1]; 10 µM unless noted 84.7% | [2]; 10 µM unless noted 69.2% | [3]; 10 µM unless noted 99.1% | [4]; 10 µM unless noted 77.1% | [5]; 10 µM unless noted 73.2% | [6]; 10 µM unless noted 79.4% | [7]; 10 µM unless noted 59% | [8]; 10 µM unless noted 69.7% | [9]; 10 µM unless noted 82.9% | [10]; 10 µM unless noted 84.7% | [11]; 10 µM 58.7% | [12]; 10 µM unless noted 78.1% | [13]; 10 µM unless noted 78.2%

COc1ccc(OC)c(/C=C/[N+](=O)[O-])c1
inactive: [1]; 10 µM unless noted 20.2% | [3]; 10 µM unless noted 64.7% | [6]; 10 µM unless noted 17.7% | [7]; 10 µM unless noted 16.6% | [13]; 10 µM unless noted 11.7%
active: [4]; 10 µM unless noted -4.14% | [5]; 10 µM unless noted -59% | [14]; 10 µM unless noted 4.59% | [8]; 10 µM unless noted -45.5% | [9]; 10 µM unless noted 7.04% | [10]; 10 µM unless noted -38.7% | [11]; 10 µM -1.64% | [12]; 10 µM unless noted -81.5% | [15]; 10 µM unless noted -82.4%

S=C(SSC(=S)N1CCCCC1)N1CCCCC1
inactive: [1]; 10 µM 114% | [2]; 10 µM 85.2% | [3]; 10 µM 110% | [3]; 100 µM 45.7% | [4]; 10 µM 99.5% | [4]; 100 µM 50.2% | [5]; 10 µM 105% | [14]; 10 µM 111% | [14]; 100 µM 59.7% | [6]; 10 µM 97.7% | [7]; 10 µM 100% | [8]; 10 µM 92% | [9]; 10 µM 99.3% | [10]; 10 µM 95.3% | [11]; 10 µM 80.1% | [12]; 10 µM 85.3% | [15]; 10 µM 109% | [15]; 100 µM 22.3% | [13]; 10 µM 102%
active: [1]; 100 µM -85.8% | [2]; 100 µM -51.1% | [5]; 100 µM -68.7% | [6]; 100 µM 2.3% | [7]; 100 µM -28.4% | [8]; 100 µM -1.94% | [9]; 100 µM -30.9% | [10]; 100 µM -55.7% | [11]; 100 µM -46.8% | [12]; 100 µM -76.4% | [13]; 100 µM -18.5%

CCC(=O)OC1CCn2c1nc1c2C(=O)C(C)=C(N2CC2)C1=O (stereo not drawn)
active: [3]; 10 µM unless noted -53.8% | [4]; 10 µM unless noted -6.18% | [5]; 10 µM unless noted -18.5% | [14]; 10 µM unless noted -5.47% | [6]; 10 µM unless noted 1.27% | [8]; 10 µM unless noted -79.1% | [9]; 10 µM unless noted -83.6% | [10]; 10 µM unless noted 3.77% | [11]; 10 µM -15.6% | [12]; 10 µM unless noted 1.09% | [15]; 10 µM unless noted -52.9% | [13]; 10 µM unless noted -35.1%
inactive: [1]; 10 µM unless noted 13.5% | [2]; 10 µM unless noted 13.2% | [7]; 10 µM unless noted 70.2%

CC[C@@]1(O)C[C@H](OC2CC(N(C)C)C(OC3CC(O)C(OC4CCC(=O)C(C)O4)C(C)O3)C(C)O2)c2c(cc3c(c2O)C(=O)c2c(O)ccc(O)c2C3=O)[C@H]1C(=O)OC (stereo partly drawn)
inactive: [3]; 10 µM unless noted 33.1% | [6]; 10 µM unless noted 11% | [7]; 10 µM unless noted 18%
active: [1]; 10 µM unless noted 1.64% | [2]; 10 µM unless noted -36.5% | [4]; 10 µM unless noted -49.2% | [5]; 10 µM unless noted 0.51% | [14]; 10 µM unless noted 9.34% | [8]; 10 µM unless noted -4.5% | [9]; 10 µM unless noted -2.5% | [10]; 10 µM unless noted -1.19% | [11]; 10 µM 0.371% | [12]; 10 µM unless noted -58.7% | [15]; 10 µM unless noted -77.5% | [13]; 10 µM unless noted -14.9%

CC1CCC2(NC1)OC1CC3C4CCC5CC(OC6OC(CO)C(OC7OC(CO)C(O)C(OC8OCC(O)C(O)C8O)C7OC7OC(CO)C(O)C(O)C7O)C(O)C6O)CCC5(C)C4CCC3(C)C1C2C (stereo not drawn)
active: [11]; 100 µM -86% and -100%

Oc1cc[c]([Hg][Cl])cc1
inactive: [1]; 10 µM unless noted 116% | [2]; 10 µM unless noted 100% | [3]; 10 µM unless noted 135% | [4]; 10 µM unless noted 87.8% | [5]; 10 µM unless noted 91% | [14]; 10 µM unless noted 85.5% | [6]; 10 µM unless noted 107% | [8]; 10 µM unless noted 128% | [9]; 10 µM unless noted 96% | [10]; 10 µM unless noted 105% | [11]; 10 µM 50.5% | [12]; 10 µM unless noted 91% | [15]; 10 µM unless noted 114% | [13]; 10 µM unless noted 97.4%

COc1cccc2c1cc([N+](=O)[O-])c1c(C(=O)O)cc3c(c12)OCO3
47.7% (inactive) and -1.44% (active): [15]; 10 µM unless noted
inactive: [1]; 10 µM unless noted 106% and 85.3% | [2]; 10 µM unless noted 82.8% and 141% | [3]; 10 µM unless noted 86% and 95.1% | [4]; 10 µM unless noted 58.6% and 59.2% | [5]; 10 µM unless noted 76.5% and 103% | [14]; 10 µM unless noted 107% and 110% | [6]; 10 µM unless noted 70.7% and 104% | [7]; 10 µM unless noted 91.3% and 84.2% | [8]; 10 µM unless noted 91.7% and 102% | [9]; 10 µM unless noted 93.1% and 100% | [10]; 10 µM unless noted 79.5% and 109% | [11]; 10 µM 38.2% and 94% | [12]; 10 µM unless noted 72.4% and 92.3% | [13]; 10 µM unless noted 84.6% and 99.1%
15.3% (inactive) and 2.6% (active): [11]; 100 µM
